Measured values: PubChem BioAssay (EPA / NIEHS)
Records with an inconclusive call do not appear. Calls of active or inactive are those of the source. The calls were made as follows: active = hit-call score of the fitted dose curve at least 0.9, where 1 is the maximum; inconclusive = response in the unintended direction; inactive = score below 0.9.

Key:
[1] = TOX21_p53_BLA_p4_viability: Viability Assessment in the Tox21 HCT-116 p53 Agonism Beta-lactamase Assay, Phase 4 (AID 2283597);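 also: hits lower the luminescence signal meaning cytotoxicity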
Outline: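 Viability is taken as cellular ATP: after 16 h compound exposure of HCT116 cells and a 2 h room-temperature CCF4-AM substrate step, CellTiter-Glo reagent is added and luminescence is measured 30 min later.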

[2] = target: Cellular tumor antigen p53 (Homo sapiens) (UniProt P04637); test: TOX21_p53_BLA_p5_ratio: Tox21 HCT-116 p53 Agonism Beta-lactamase Assay, Ratio, Phase 5 (AID 2283599)
Outline: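 HCT-116 cells carrying a p53-inducible beta-lactamase reporter were seeded at 4000 cells/well and dosed after 5 h with compound in DMSO (217-fold dilution). After 16 h at 37C, CCF4-AM substrate was added for 2 h, and the 460/530 nm emission ratio was scored as gain-of-signal versus DMSO.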

[3] = target: Cellular tumor antigen p53 (Homo sapiens) (UniProt P04637); test: TOX21_p53_BLA_p4_ratio: Tox21 HCT-116 p53 Agonism Beta-lactamase Assay, Ratio, Phase 4 (AID 2283601)
Outline: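 HCT116 cells carrying an inducible beta-lactamase reporter were plated at 4000 cells/well, rested 5 h, then exposed to compounds in DMSO (217-fold dilution) for 16 h at 37C. CCF4-AM substrate was loaded 2 h at room temperature; 460/530 nm emission ratio scored gain-of-signal versus DMSO.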

[4] = TOX21_p53_BLA_p5_viability: Viability Assessment in the Tox21 HCT-116 p53 Agonism Beta-lactamase Assay, Phase 5 (AID 2283600)
Outline: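 Viability is taken from cellular ATP content, measured by luciferase luminescence in the same wells after the beta-lactamase ratio read. Cells are seeded at 4000 per well and exposed to DMSO-dissolved compounds, diluted 217-fold, for 16 h.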

Chain of Cellular tumor antigen p53 (Homo sapiens) (P04637 whole entry, looked up): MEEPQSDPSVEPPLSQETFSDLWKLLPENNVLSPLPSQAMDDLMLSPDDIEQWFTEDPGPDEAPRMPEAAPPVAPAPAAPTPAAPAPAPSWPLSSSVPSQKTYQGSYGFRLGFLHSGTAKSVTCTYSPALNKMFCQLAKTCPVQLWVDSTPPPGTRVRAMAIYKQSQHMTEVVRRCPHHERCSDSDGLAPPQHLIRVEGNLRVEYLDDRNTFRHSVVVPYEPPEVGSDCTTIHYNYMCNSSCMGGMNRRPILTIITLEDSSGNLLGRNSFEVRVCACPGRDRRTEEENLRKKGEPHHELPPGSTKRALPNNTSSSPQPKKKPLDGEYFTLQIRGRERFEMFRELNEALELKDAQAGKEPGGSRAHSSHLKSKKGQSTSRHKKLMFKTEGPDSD

Fc1ccc(Br)cc1
outcome [1]: inactive
outcome [2]: inactive
outcome [3]: inactive

CO[Si](C)(C)OC
outcome [1]: inactive
outcome [2]: inactive
outcome [3]: inactive

O=C1CCCCCCCCCCC1
outcome [4]: inactive
outcome [3]: inactive

CC(C)c1cc(C(C)C)cc(C(C)C)c1
outcome [1]: inactive
outcome [3]: inactive

CCCCc1ccc(Cl)cc1
outcome [1]: inactive
outcome [4]: inactive
outcome [3]: inactive

COCC(=O)O
outcome [1]: inactive
outcome [3]: inactive

Nc1ccnc(=O)[nH]1
outcome [1]: inactive
outcome [4]: inactive
outcome [3]: inactive

CC12CCC(CC1)C(C)(C)O2
outcome [2]: inactive
outcome [3]: inactive

CC1=C(O)C(=O)C(C)O1 (stereo unspecified)
outcome [2]: inactive
outcome [4]: inactive
outcome [3]: inactive

C=C1C[C@H]2[C@@H]3C=C(C)C4=CC(=O)CC[C@]4(C)[C@H]3CC[C@]2(C)[C@@]1(OC(C)=O)C(C)=O
outcome [1]: inactive
outcome [2]: inactive
outcome [3]: inactive

O=C1CCCCCCCCCCCN1
outcome [1]: inactive
outcome [2]: inactive
outcome [3]: inactive

CCCCNS(=O)(=O)c1ccc(C)cc1
outcome [1]: inactive
outcome [2]: inactive
outcome [3]: inactive

CCCCCCCCCCCC(C)=O
outcome [3]: inactive

C=C(C)[C@@H]1CC=C(C)CC1
outcome [1]: inactive
outcome [2]: inactive
outcome [3]: inactive

O=C(O[C@@H]1Cc2c(O)cc(O)cc2O[C@@H]1c1cc(O)c(O)c(O)c1)c1cc(O)c(O)c(O)c1
outcome [1]: inactive
outcome [2]: inactive
outcome [3]: inactive

N#Cc1ccc(C2CCCc3cncn32)cc1 (stereo unspecified)
outcome [2]: inactive
outcome [4]: inactive
outcome [3]: inactive

CCc1occc(=O)c1O
outcome [4]: inactive

CC1=NN(c2ccc(S(=O)(=O)O)cc2)C(=O)C1N=Nc1ccccc1 (stereo unspecified)
outcome [1]: inactive
outcome [3]: inactive

CC(=O)C(C)C
outcome [2]: inactive
outcome [4]: inactive
outcome [3]: inactive

CC1=CC=C(C(C)C)CC1
outcome [2]: inactive
outcome [4]: inactive

O=C(O)CC(C(=O)O)S(=O)(=O)O (stereo unspecified)
outcome [4]: inactive
outcome [3]: inactive

c1ccc2cnccc2c1
outcome [3]: inactive

CC(=O)OC1CCCCC1C(C)(C)C (stereo unspecified)
outcome [1]: inactive
outcome [2]: inactive
outcome [3]: inactive

CC(C)(C)C1CCC(=O)CC1
outcome [2]: inactive
outcome [3]: inactive

CCCCCCCCCC(C)=O
outcome [2]: inactive

C=CC(=O)OCCCCCCCCCC
outcome [2]: inactive
outcome [4]: inactive
outcome [3]: inactive

NNS(=O)(=O)c1ccc(Oc2ccc(S(=O)(=O)NN)cc2)cc1
outcome [2]: inactive
outcome [3]: inactive

CC(=O)CC(=O)Nc1ccccc1C
outcome [2]: inactive
outcome [4]: inactive

C[Si]1(C)O[Si](C)(C)O[Si](C)(C)O[Si](C)(C)O[Si](C)(C)O1
outcome [4]: inactive
outcome [3]: inactive

CCCc1ccc(O)c(OC)c1
outcome [2]: inactive
outcome [4]: inactive
outcome [3]: inactive

COc1ccc(-c2coc3cc(O)cc(O)c3c2=O)cc1
outcome [1]: inactive
outcome [2]: inactive
outcome [3]: inactive

CCC(C)C(=O)OCCc1ccccc1 (stereo unspecified)
outcome [2]: inactive
outcome [4]: inactive

CCCCCC(=O)OCC
outcome [2]: inactive

O=C(C=Cc1ccccc1)OCCc1ccccc1
outcome [3]: inactive

Cc1c(C(=O)c2c[nH]n(C)c2=O)ccc(S(C)(=O)=O)c1C1=NOCC1
outcome [2]: inactive
outcome [4]: inactive
outcome [3]: inactive
